Measurements from PubChem BioAssay (Tox21).
Inconclusive results are not listed. Calls of active or inactive are those of the source. Unless noted, the call rests on the fitted dose curve.

Tests used:
[1] = Nuclear factor erythroid 2-related factor 2/antioxidant responsive element (Nrf2/ARE) small molecule agonists: qHTS cell viability counter screen in human keratinocytes (AID 1919968; active means well fitted curve in the direction sought with a large enough effect in the repeat runs; an effect the other way counts as inactive or inconclusive; further: nearly all actives have a fitted effect of over 55% in size; further: potency means the concentration at half of the fitted maximal effect)
In short: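 KeratinoSens cells (HaCaT keratinocytes stably carrying an ARE-luciferase reporter) were seeded at 1,500 cells/well and rested 5 h at 37 C/5% CO2. They were then exposed to compounds in DMSO for 23 h. Viability was read by CellTiter-Fluor fluorescence after 1 h.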

[2] = molecular target: Gonadotropin-releasing hormone receptor (Homo sapiens) (UniProt P30968); assay: Human gonadotropin-releasing hormone receptor (GnRHR) small molecule agonists, calcium flux assay in GnRHR-HEK293 cells (AID 1920063); further: nearly all actives have a fitted effect of over 35% in size
In short: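 HEK293 cells stably expressing human GnRHR were plated 18 h at 37 °C, loaded with calcium dye 1 h at 37 °C, then given compound in agonist mode; fluorescence (Ex/Em 480/540) read kinetically for 3 min at 1 s intervals.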

[3] = G protein-coupled receptor (GPCR) small molecule agonists, calcium flux assay: HEK293 wild type cell line counter screen (AID 1920065)
In short: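 Cells were plated and cultured 18 h at 37 C/5% CO2, then loaded with calcium dye for 1 h at 37 C. Compounds in DMSO were pin-transferred in agonist mode, and fluorescence (Ex/Em 480/540) was read kinetically for 3 min at 1 s intervals.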

[4] = p53 small molecule agonists, cell-based qHTS assay with human liver microsomes (AID 1963577); further: potency means the concentration at half of the fitted maximal effect;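 on activation: p53 response element beta-lactamase reporter cells with liver microsomes plus NADPH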
In short: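 HLM-supplemented p53RE-bla reporter assay: 16 h compound exposure at 37 C, microsomes and NADPH each 0.5 mg/mL final, read by fluorescence intensity.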

[5] = p53 small molecule agonists, cell-based qHTS assay with rat liver microsomes (AID 1963578)
In short: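 Quantitative HTS of the Tox21 10K library: p53RE-bla cells, rat liver microsomes plus NADPH at 0.5 mg/mL final each, 16 h at 37 C, beta-lactamase fluorescence detection.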

[6] = p53 small molecule agonists, cell-based qHTS assay with human liver microsomes: qHTS cell viability counter screen (AID 1963579); further: nearly all actives have a fitted effect of over 45% in size; further: potency means the concentration at half of the fitted maximal effect
In short: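 Viability of p53RE-bla cells is measured as CellTiter-Glo luminescence following a 16 h, 37 C incubation with compound, liver microsomes from human donors and NADPH.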

[7] = p53 small molecule agonists, cell-based qHTS assay with rat liver microsomes: qHTS cell viability counter screen (AID 1963580); further: nearly all actives have a fitted effect of over 45% in size; further: potency means the concentration at half of the fitted maximal effect
In short: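 Intracellular ATP, by CellTiter-Glo luminescence, defines viability. HCT-116 p53RE-bla cells, 4,000 per well, were compound-treated in the presence of rat liver microsomes and NADPH for 16 h at 37 C.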

[8] = p53 small molecule agonists, cell-based qHTS assay: qHTS cell viability counter screen (AID 1963581); further: nearly all actives have a fitted effect of over 45% in size
In short: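 p53RE-bla HCT-116 cells were exposed to compounds for 16 h at 37 C; after the beta-lactamase FRET read in the same wells, CellTiter-Glo was added and luminescence (intracellular ATP) read after 30 min at room temperature.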

[9] = molecular target: 5-hydroxytryptamine receptor 2A (Homo sapiens) (UniProt P28223); assay: 5-hydroxytryptamine receptor 2A (HTR2A) small molecule antagonists, cell-based qHTS assay (AID 1963586); further: nearly all actives have a fitted effect of over 45% in size
In short: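 Antagonist-mode intracellular calcium assay: DOI (4 nM) added after 5 min compound pre-incubation at room temperature to dye-loaded HTR2A-CHO cells. Fluorescence followed for 3 min, sampled every second.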

[10] = molecular target: 5-hydroxytryptamine receptor 2A (Homo sapiens) (UniProt P28223); assay: 5-hydroxytryptamine receptor 2A (HTR2A) small molecule agonists, cell-based qHTS assay (AID 1963587); further: nearly all actives have a fitted effect of over 30% in size; further: potency means the concentration at half of the fitted maximal effect
In short: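 Kinetic calcium-flux fluorescence (2 min, 1 sec intervals) after compound addition in agonist mode. HTR2A-CHO cells were cultured 18 h, then dye-loaded 1 h at 37 C.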

[11] = molecular target: Muscarinic acetylcholine receptor M1 (Homo sapiens) (UniProt P11229); assay: Cholinergic receptor muscarinic 1 (CHRM1) small molecule antagonists, cell-based qHTS assay (AID 1963588); further: nearly all actives have a fitted effect of over 40% in size
In short: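 CHRM1-CHO calcium-flux assay, antagonist mode. Cells were seeded 18 h, dye-loaded 1 h at 37 C and given compound for 5 min at RT, then acetylcholine was added at 50nM. FDSS fluorescence was read 3 min; 15 concentrations, three runs.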

[12] = molecular target: Muscarinic acetylcholine receptor M1 (Homo sapiens) (UniProt P11229); assay: Cholinergic receptor muscarinic 1 (CHRM1) small molecule agonists, cell-based qHTS assay (AID 1963589); further: nearly all actives have a fitted effect of over 35% in size
In short: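 CHO cells stably expressing human CHRM1, seeded 18 h at 37 C/5% CO2, dye-loaded 1 h at 37 C, then given compound in agonist mode; intracellular calcium fluorescence read kinetically at 1 s intervals. Fifteen concentrations, three independent runs.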

[13] = cAMP Responsive Elements (CRE) small molecule agonists, cell-based qHTS assay (AID 1963590)
In short: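 CRE-bla HEK 293T cells in DMEM with 10% dialyzed FBS, NEAA, pyruvate and 25 mM HEPES were plated 18 h at 37 C/5% CO2, then exposed to compounds in DMSO for 3 h before LiveBLAzer B/G FRET substrate addition.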

[14] = cAMP Responsive Elements (CRE) small molecule antagonists, cell-based qHTS assay (AID 1963591; active means well fitted inhibition curve with a large enough effect in the signal ratio in the repeat runs, not every such curve was filed as active; the % refers to the signal ratio)
In short: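 CRE-bla HEK293T cells were plated 18 h at 37 °C/5% CO2, pinned with compound in DMSO, then stimulated with NKH477 at 0.25 uM final for 3 h. LiveBLAzer B/G FRET substrate was added and plates incubated 2 h at room temperature.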

[15] = molecular target: D(2) dopamine receptor (Homo sapiens) (UniProt P14416); assay: Dopamine D2 receptor (DRD2) small molecule agonists, cell-based qHTS assay (AID 1963594); further: nearly all actives have a fitted effect of over 35% in size
In short: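 cAMP accumulation in DRD2-HEK293 cells measured by HTRF after 1 h detection; compounds added 10 min before NKH477 (200nM […]) forskolin-analogue stimulation, 30 min at room temperature, with Ro20-1724 present at 0.1 mM final.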

[16] = molecular target: D(2) dopamine receptor (Homo sapiens) (UniProt P14416); assay: Dopamine D2 receptor (DRD2) small molecule antagonists, cell-based qHTS assay (AID 1963595; active means well fitted inhibition curve with a large enough effect in the signal ratio in the repeat runs, with a control signal flat; the % refers to the signal ratio; further: potency means the concentration at half of the fitted maximal effect)
In short: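 HEK293 cells stably expressing DRD2 were preincubated with 0.1 mM Ro20-1724, then with compound for 10 min at room temperature. Cells were stimulated with 200 nM NKH477 plus 12 nM quinpirole for 30 min, and cAMP was read by HTRF.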

[17] = molecular target: KiSS-1 receptor (Homo sapiens) (UniProt Q969F8); assay: Human kisspeptin (KISS1R) small molecule agonists, calcium flux assay in KISS1R-HEK293 cells (AID 1920064; active means well fitted curve in the direction sought with a large enough effect in the repeat runs; an effect the other way counts as inactive or inconclusive)
In short: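 HEK293 cells stably expressing human KISS1R were plated 18 h at 37 °C, loaded with calcium dye for 1 h at 37 °C, then given compound by pin tool. Fluorescence (Ex/Em 480/540) was read kinetically for 3 min.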

[18] = molecular target: Beta-2 adrenergic receptor (Homo sapiens) (UniProt P07550); assay: Adrenergic beta2 receptor (ADRB2) small molecule antagonists, cell-based qHTS assay (AID 1963592); further: series mostly up to about 92 µM; nearly all actives have a fitted effect of over 50% in size
In short: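 Cells (CHO, stable ADRB2 overexpression) incubated 18-20hr at 37C; compounds added from DMSO; agonist mix (1nM isoproterenol, 100uM IBMX, 25uM Ro-20-1724) added; 0.5hr RT; d2-cAMP and anti-cAMP-cryptate added; 1hr RT; 665/615 nm read.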

[19] = p53 small molecule agonists, cell-based qHTS assay (AID 1963582; active means well fitted activation curve with a large enough effect in the signal ratio in the repeat runs, not every such curve was filed as active; the % refers to the signal ratio)
In short: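 p53RE-bla beta-lactamase reporter cells rested 5 h at 37 C/5% CO2, then received compounds in DMSO by pin transfer and were incubated 16 h at 37 C. LiveBLAzer B/G FRET substrate was loaded for 2 h at room temperature before fluorescence reading.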

Measured: Potency

Chain of Gonadotropin-releasing hormone receptor (Homo sapiens) (P30968 whole entry, looked up): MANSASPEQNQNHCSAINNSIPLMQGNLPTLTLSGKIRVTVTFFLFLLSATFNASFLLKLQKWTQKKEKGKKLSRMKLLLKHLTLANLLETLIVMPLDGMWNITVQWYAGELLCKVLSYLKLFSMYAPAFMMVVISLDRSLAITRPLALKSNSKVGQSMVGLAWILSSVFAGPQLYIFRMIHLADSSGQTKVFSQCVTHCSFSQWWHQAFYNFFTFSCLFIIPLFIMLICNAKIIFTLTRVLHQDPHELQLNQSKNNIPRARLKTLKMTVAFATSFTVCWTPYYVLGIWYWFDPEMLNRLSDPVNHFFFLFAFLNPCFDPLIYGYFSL
Chain of 5-hydroxytryptamine receptor 2A (Homo sapiens) (P28223 whole entry, looked up): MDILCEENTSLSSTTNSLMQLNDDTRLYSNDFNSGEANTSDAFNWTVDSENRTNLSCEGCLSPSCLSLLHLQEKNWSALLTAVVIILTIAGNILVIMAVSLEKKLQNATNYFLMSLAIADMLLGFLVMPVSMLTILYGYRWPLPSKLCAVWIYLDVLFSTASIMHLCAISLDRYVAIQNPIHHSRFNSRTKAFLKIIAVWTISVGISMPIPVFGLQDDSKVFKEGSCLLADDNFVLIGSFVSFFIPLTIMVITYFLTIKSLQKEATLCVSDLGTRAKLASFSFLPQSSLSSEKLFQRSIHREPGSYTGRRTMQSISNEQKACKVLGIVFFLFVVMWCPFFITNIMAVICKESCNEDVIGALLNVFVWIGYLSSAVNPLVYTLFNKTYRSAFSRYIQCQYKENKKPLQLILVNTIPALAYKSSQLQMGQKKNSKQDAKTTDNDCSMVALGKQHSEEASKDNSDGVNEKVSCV
Chain of KiSS-1 receptor (Homo sapiens) (Q969F8 whole entry, looked up): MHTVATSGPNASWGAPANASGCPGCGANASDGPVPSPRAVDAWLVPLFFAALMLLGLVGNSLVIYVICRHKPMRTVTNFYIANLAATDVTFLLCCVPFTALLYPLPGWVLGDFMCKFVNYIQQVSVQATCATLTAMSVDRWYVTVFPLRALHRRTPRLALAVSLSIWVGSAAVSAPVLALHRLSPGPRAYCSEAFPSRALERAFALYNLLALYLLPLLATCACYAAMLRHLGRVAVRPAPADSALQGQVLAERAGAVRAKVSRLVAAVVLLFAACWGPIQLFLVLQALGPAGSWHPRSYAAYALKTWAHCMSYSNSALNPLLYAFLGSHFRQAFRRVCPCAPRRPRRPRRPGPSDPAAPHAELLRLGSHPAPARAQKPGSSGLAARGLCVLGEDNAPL
Chain of Beta-2 adrenergic receptor (Homo sapiens) (P07550 whole entry, looked up): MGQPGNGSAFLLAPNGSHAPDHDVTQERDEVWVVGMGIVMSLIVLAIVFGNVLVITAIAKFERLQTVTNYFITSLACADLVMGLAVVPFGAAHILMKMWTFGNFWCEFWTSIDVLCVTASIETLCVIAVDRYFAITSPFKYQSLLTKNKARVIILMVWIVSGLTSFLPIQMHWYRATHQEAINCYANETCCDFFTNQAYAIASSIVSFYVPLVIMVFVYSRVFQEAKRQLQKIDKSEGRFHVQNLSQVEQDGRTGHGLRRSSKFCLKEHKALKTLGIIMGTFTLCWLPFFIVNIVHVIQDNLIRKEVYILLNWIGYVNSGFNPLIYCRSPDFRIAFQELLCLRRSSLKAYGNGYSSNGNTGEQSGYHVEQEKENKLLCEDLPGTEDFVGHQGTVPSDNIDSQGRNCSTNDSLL
Chain of D(2) dopamine receptor (Homo sapiens) (P14416 whole entry, looked up): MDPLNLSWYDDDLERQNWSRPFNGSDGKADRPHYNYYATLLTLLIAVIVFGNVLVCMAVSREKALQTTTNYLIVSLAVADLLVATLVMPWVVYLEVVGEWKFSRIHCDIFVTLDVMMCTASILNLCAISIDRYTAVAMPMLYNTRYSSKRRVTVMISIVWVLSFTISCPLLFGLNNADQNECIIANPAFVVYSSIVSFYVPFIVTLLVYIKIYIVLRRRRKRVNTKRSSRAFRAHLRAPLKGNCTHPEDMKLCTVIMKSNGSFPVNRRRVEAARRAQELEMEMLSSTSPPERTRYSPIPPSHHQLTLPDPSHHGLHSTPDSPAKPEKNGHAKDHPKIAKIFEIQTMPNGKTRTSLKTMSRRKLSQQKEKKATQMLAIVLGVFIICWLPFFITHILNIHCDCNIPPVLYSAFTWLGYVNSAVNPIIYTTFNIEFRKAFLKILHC
Chain of Muscarinic acetylcholine receptor M1 (Homo sapiens) (P11229 whole entry, looked up): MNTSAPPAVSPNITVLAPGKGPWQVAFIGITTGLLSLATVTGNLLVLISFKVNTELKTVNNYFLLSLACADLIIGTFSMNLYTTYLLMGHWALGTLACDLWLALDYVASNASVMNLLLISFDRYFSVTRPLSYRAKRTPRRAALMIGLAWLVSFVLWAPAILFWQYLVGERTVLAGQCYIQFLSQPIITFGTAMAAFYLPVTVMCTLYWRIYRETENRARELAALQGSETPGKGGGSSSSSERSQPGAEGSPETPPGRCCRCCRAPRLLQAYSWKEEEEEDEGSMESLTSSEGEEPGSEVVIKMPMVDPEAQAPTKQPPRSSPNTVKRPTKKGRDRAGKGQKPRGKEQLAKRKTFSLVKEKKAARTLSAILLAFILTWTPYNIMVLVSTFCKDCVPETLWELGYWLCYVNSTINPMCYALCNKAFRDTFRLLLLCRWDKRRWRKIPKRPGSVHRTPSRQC

CCC(C(N)=O)N1CCCC1=O (stereo not drawn)
not listed: [17] | [18] | [19]
inactive: all other assays above

CC(=O)[O-].CC(=O)[O-].O.O.[Cd+2]
active: [1] 42.7 µM | [10] 27.2 µM
not listed: [2] | [4] | [5] | [8] | [13] | [14] | [19]
inactive: all other assays above

BrCC(Br)C1CCC(Br)C(Br)C1 (stereo not drawn)
not listed: [17] | [18]
inactive: all other assays above

CC(=O)[O-].CC(=O)[O-].O.O.[Zn+2]
not listed: [3] | [4] | [5] | [19]
inactive: all other assays above

CCOP(=S)(OCC)Oc1ncn(-c2ccccc2)n1
active: [4] 2.89 µM
not listed: [2] | [5] | [7] | [13] | [14]
inactive: all other assays above

CO/N=C(\C(=O)OC)c1ccccc1CO/N=C(\C)c1cccc(C(F)(F)F)c1
not listed: [2] | [13] | [15] | [19]
inactive: all other assays above

SCc1ccccc1
not listed: [9] | [15] | [17]
inactive: all other assays above

CC(C)CC(N(C)C)C1(c2ccc(Cl)cc2)CCC1 (stereo not drawn)
inactive: [1] | [2] | [3] | [8] | [13] | [14] | [18] | [15] | [16]
active: [7] 0.793 µM

CCCN(CCC)c1c([N+](=O)[O-])cc(S(N)(=O)=O)cc1[N+](=O)[O-]
active: [1] 51.8 µM | [6] 38.8 µM | [7] 49.4 µM | [10] 37 µM | [16] 30.6 µM
inactive: [17] | [3] | [9]
